{"source": "PubChem BioAssay AID1159580", "about": "(chemical genetic matrix, 2015)", "assay": "chemical genetic growth profiling, strain panel (AID 1159580);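 further: tested at 20 µM; growth read once vehicle control cultures reached saturation at 30 °C; 1 = growth at the plate median or of vehicle wells; lower values mean less growth of the strain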", "conditions": "growth OD", "note": "Out of some 5,500 compounds screened, about 2,000 (36%) were called active. Not shown: some 18% with an inconclusive outcome. This is one part of the list. Values without a mark were called inactive. No stated cut-off is given here; in the data, active means normalized growth mostly below about 0.91 (no sharp cut-off); inconclusive means no clear call, values can overlap the other calls; inactive means mostly above about 0.92.", "data": [{"smiles": "COc1c(OC)c2occc2c2oc(=O)ccc12", "values": [{"measurement": "normalized growth", "setting": "S. cerevisiae deletion strains, locus YJR066W, strain TOR1, active compounds read low", "value": 0.929}, {"measurement": "normalized growth", "setting": "S. cerevisiae deletion strains, locus YKL009W, strain mrt4, active compounds read low", "value": 0.957}, {"measurement": "normalized growth", "setting": "S. cerevisiae deletion strains, locus YKL068W, active compounds read low", "value": 0.978}, {"measurement": "normalized growth", "setting": "S. cerevisiae deletion strains, locus YKL085W, strain MDH1 (second series), active compounds read low", "value": 0.97}, {"measurement": "normalized growth", "setting": "S. cerevisiae deletion strains, locus YKL085W, strain MDH1, active compounds read low", "value": 0.97}, {"measurement": "normalized growth", "setting": "S. cerevisiae deletion strains, locus YKL160W, strain elf1, active compounds read low", "value": 0.942}, {"measurement": "normalized growth", "setting": "S. cerevisiae deletion strains, locus YKL190W, strain CNB1, active compounds read low", "value": 0.965}, {"measurement": "normalized growth", "setting": "S. cerevisiae deletion strains, locus YKR001C, strain vps1, active compounds read low", "value": "0.644 (active)"}, {"measurement": "normalized growth", "setting": "S. cerevisiae deletion strains, locus YKR026C, strain gcn3, active compounds read low", "value": 0.967}, {"measurement": "normalized growth", "setting": "S. cerevisiae deletion strains, locus YKR091W, strain srl3, active compounds read low", "value": 0.985}, {"measurement": "normalized growth", "setting": "S. cerevisiae deletion strains, locus YLL001W, strain dnm1, active compounds read low", "value": 0.993}, {"measurement": "normalized growth", "setting": "S. cerevisiae deletion strains, locus YLL026W, active compounds read low", "value": 0.991}, {"measurement": "normalized growth", "setting": "S. cerevisiae deletion strains, locus YLL041C, strain sdh2, active compounds read low", "value": 0.975}, {"measurement": "normalized growth", "setting": "S. cerevisiae deletion strains, locus YLR027C, strain aat2, active compounds read low", "value": 0.964}, {"measurement": "normalized growth", "setting": "S. cerevisiae deletion strains, locus YLR039C, strain RIC1, active compounds read low", "value": 0.68}, {"measurement": "normalized growth", "setting": "S. cerevisiae deletion strains, locus YLR058C, strain SHM2, active compounds read low", "value": 0.96}, {"measurement": "normalized growth", "setting": "S. cerevisiae deletion strains, locus YLR102C, strain apc9, active compounds read low", "value": 0.983}, {"measurement": "normalized growth", "setting": "S. cerevisiae deletion strains, locus YLR113W, strain HOG1, active compounds read low", "value": 0.958}, {"measurement": "normalized growth", "setting": "S. cerevisiae deletion strains, locus YLR221C, strain rsa3, active compounds read low", "value": 0.952}, {"measurement": "normalized growth", "setting": "S. cerevisiae deletion strains, locus YLR258W, strain gsy2, active compounds read low", "value": 0.988}, {"measurement": "normalized growth", "setting": "S. cerevisiae deletion strains, locus YLR262C, strain YPT6 (second series), active compounds read low", "value": 0.939}, {"measurement": "normalized growth", "setting": "S. cerevisiae deletion strains, locus YLR262C, strain YPT6, active compounds read low", "value": 0.79}, {"measurement": "normalized growth", "setting": "S. cerevisiae deletion strains, locus YLR268W, strain sec22, active compounds read low", "value": 0.927}, {"measurement": "normalized growth", "setting": "S. cerevisiae deletion strains, locus YLR320W, strain mms22, active compounds read low", "value": 0.895}, {"measurement": "normalized growth", "setting": "S. cerevisiae deletion strains, locus YLR330W, strain CHS5, active compounds read low", "value": 0.939}, {"measurement": "normalized growth", "setting": "S. cerevisiae deletion strains, locus YLR342W, strain FKS1 (second series), active compounds read low", "value": 0.95}, {"measurement": "normalized growth", "setting": "S. cerevisiae deletion strains, locus YLR342W, strain FKS1, active compounds read low", "value": 0.992}, {"measurement": "normalized growth", "setting": "S. cerevisiae deletion strains, locus YLR357W, strain rsc2, active compounds read low", "value": 1.01}, {"measurement": "normalized growth", "setting": "S. cerevisiae deletion strains, locus YLR370C, strain arc18, active compounds read low", "value": 0.982}, {"measurement": "normalized growth", "setting": "S. cerevisiae deletion strains, locus YLR371W, strain rom2, active compounds read low", "value": "0.816 (active)"}, {"measurement": "normalized growth", "setting": "S. cerevisiae deletion strains, locus YLR384C, strain iki3, active compounds read low", "value": 0.991}, {"measurement": "normalized growth", "setting": "S. cerevisiae deletion strains, locus YLR418C, strain cdc73, active compounds read low", "value": "0.754 (active)"}, {"measurement": "normalized growth", "setting": "S. cerevisiae deletion strains, locus YML016C, strain PPZ1, active compounds read low", "value": 0.936}, {"measurement": "normalized growth", "setting": "S. cerevisiae deletion strains, locus YML032C, strain rad52, active compounds read low", "value": 0.915}, {"measurement": "normalized growth", "setting": "S. cerevisiae deletion strains, locus YML120C, strain ndi1, active compounds read low", "value": 0.948}, {"measurement": "normalized growth", "setting": "S. cerevisiae deletion strains, locus YML124C, strain tub3, active compounds read low", "value": 0.968}, {"measurement": "normalized growth", "setting": "S. cerevisiae deletion strains, locus YMR058W, strain fet3, active compounds read low", "value": 0.971}, {"measurement": "normalized growth", "setting": "S. cerevisiae deletion strains, locus YMR078C, strain ctf18, active compounds read low", "value": 0.955}, {"measurement": "normalized growth", "setting": "S. cerevisiae deletion strains, locus YMR125W, strain sto1, active compounds read low", "value": 1.01}, {"measurement": "normalized growth", "setting": "S. cerevisiae deletion strains, locus YMR129W, active compounds read low", "value": 0.986}, {"measurement": "normalized growth", "setting": "S. cerevisiae deletion strains, locus YMR205C, strain PFK2, active compounds read low", "value": 0.987}, {"measurement": "normalized growth", "setting": "S. cerevisiae deletion strains, locus YMR223W, strain ubp8, active compounds read low", "value": 0.933}, {"measurement": "normalized growth", "setting": "S. cerevisiae deletion strains, locus YMR231W, strain pep5, active compounds read low", "value": 0.987}, {"measurement": "normalized growth", "setting": "S. cerevisiae deletion strains, locus YMR263W, strain SAP30, active compounds read low", "value": 0.916}, {"measurement": "normalized growth", "setting": "S. cerevisiae deletion strains, locus YMR307W, strain GAS1, active compounds read low", "value": 0.816}, {"measurement": "normalized growth", "setting": "S. cerevisiae deletion strains, locus YNL067W, strain RPL9B, active compounds read low", "value": 0.941}, {"measurement": "normalized growth", "setting": "S. cerevisiae deletion strains, locus YNL071W, strain lat1, active compounds read low", "value": 0.929}, {"measurement": "normalized growth", "setting": "S. cerevisiae deletion strains, locus YNL183C, strain NPR1, active compounds read low", "value": 0.921}, {"measurement": "normalized growth", "setting": "S. cerevisiae deletion strains, locus YNL209W, strain ssb2, active compounds read low", "value": 0.976}, {"measurement": "normalized growth", "setting": "S. cerevisiae deletion strains, locus YNL233W, strain BNI4, active compounds read low", "value": 0.872}, {"measurement": "normalized growth", "setting": "S. cerevisiae deletion strains, locus YNL248C, strain rpa49, active compounds read low", "value": 0.906}, {"measurement": "normalized growth", "setting": "S. cerevisiae deletion strains, locus YNL250W, strain rad50, active compounds read low", "value": 0.989}, {"measurement": "normalized growth", "setting": "S. cerevisiae deletion strains, locus YNL271C, strain bni1, active compounds read low", "value": 0.965}, {"measurement": "normalized growth", "setting": "S. cerevisiae deletion strains, locus YNL298W, strain CLA4, active compounds read low", "value": 0.95}, {"measurement": "normalized growth", "setting": "S. cerevisiae deletion strains, locus YNL307C, strain MCK1, active compounds read low", "value": "0.859 (active)"}, {"measurement": "normalized growth", "setting": "S. cerevisiae deletion strains, locus YNL322C, strain KRE1 (second series), active compounds read low", "value": 0.986}, {"measurement": "normalized growth", "setting": "S. cerevisiae deletion strains, locus YNL322C, strain KRE1, active compounds read low", "value": 0.973}, {"measurement": "normalized growth", "setting": "S. cerevisiae deletion strains, locus YNR049C, strain mso1, active compounds read low", "value": 0.985}, {"measurement": "normalized growth", "setting": "S. cerevisiae deletion strains, locus YNR052C, strain pop2, active compounds read low", "value": 0.948}, {"measurement": "normalized growth", "setting": "S. cerevisiae deletion strains, locus YOL012C, strain htz1", "value": 0.5}, {"measurement": "normalized growth", "setting": "S. cerevisiae deletion strains, locus YOL147C, strain pex11, active compounds read low", "value": 0.958}, {"measurement": "normalized growth", "setting": "S. cerevisiae deletion strains, locus YOR001W, strain rrp6, active compounds read low", "value": 0.936}, {"measurement": "normalized growth", "setting": "S. cerevisiae deletion strains, locus YOR061W, strain CKA2, active compounds read low", "value": 0.962}, {"measurement": "normalized growth", "setting": "S. cerevisiae deletion strains, locus YOR069W, strain VPS5, active compounds read low", "value": 0.968}, {"measurement": "normalized growth", "setting": "S. cerevisiae deletion strains, locus YOR070C, strain gyp1, active compounds read low", "value": 0.977}, {"measurement": "normalized growth", "setting": "S. cerevisiae deletion strains, locus YOR080W, strain dia2, active compounds read low", "value": 0.98}, {"measurement": "normalized growth", "setting": "S. cerevisiae deletion strains, locus YOR083W, strain WHI5, active compounds read low", "value": 0.908}, {"measurement": "normalized growth", "setting": "S. cerevisiae deletion strains, locus YOR106W, strain vam3, active compounds read low", "value": 0.946}, {"measurement": "normalized growth", "setting": "S. cerevisiae deletion strains, locus YOR136W, strain idh2, active compounds read low", "value": 0.995}, {"measurement": "normalized growth", "setting": "S. cerevisiae deletion strains, locus YOR144C, strain elg1, active compounds read low", "value": 0.954}, {"measurement": "normalized growth", "setting": "S. cerevisiae deletion strains, locus YOR184W, strain ser1, active compounds read low", "value": "0.859 (active)"}, {"measurement": "normalized growth", "setting": "S. cerevisiae deletion strains, locus YOR231W, strain MKK1, active compounds read low", "value": 0.956}, {"measurement": "normalized growth", "setting": "S. cerevisiae deletion strains, locus YOR265W, strain rbl2, active compounds read low", "value": 0.985}, {"measurement": "normalized growth", "setting": "S. cerevisiae deletion strains, locus YOR270C, strain vph1, active compounds read low", "value": 0.857}, {"measurement": "normalized growth", "setting": "S. cerevisiae deletion strains, locus YOR290C, strain snf2, active compounds read low", "value": 0.944}, {"measurement": "normalized growth", "setting": "S. cerevisiae deletion strains, locus YOR316C, strain cot1, active compounds read low", "value": 0.985}, {"measurement": "normalized growth", "setting": "S. cerevisiae deletion strains, locus YPL051W, strain arl3, active compounds read low", "value": 0.933}, {"measurement": "normalized growth", "setting": "S. cerevisiae deletion strains, locus YPL055C, strain LGE1, active compounds read low", "value": 0.87}, {"measurement": "normalized growth", "setting": "S. cerevisiae deletion strains, locus YPL078C, strain atp4, active compounds read low", "value": 0.932}, {"measurement": "normalized growth", "setting": "S. cerevisiae deletion strains, locus YPL106C, strain sse1, active compounds read low", "value": 0.94}, {"measurement": "normalized growth", "setting": "S. cerevisiae deletion strains, locus YPL240C, strain hsp82, active compounds read low", "value": 0.958}, {"measurement": "normalized growth", "setting": "S. cerevisiae deletion strains, locus YPL241C, strain CIN2, active compounds read low", "value": 0.941}, {"measurement": "normalized growth", "setting": "S. cerevisiae deletion strains, locus YPL256C, strain CLN2, active compounds read low", "value": 0.973}, {"measurement": "normalized growth", "setting": "S. cerevisiae deletion strains, locus YPR119W, strain clb2, active compounds read low", "value": 0.98}, {"measurement": "normalized growth", "setting": "S. cerevisiae deletion strains, locus YPR141C, strain kar3, active compounds read low", "value": 0.985}, {"measurement": "normalized growth", "setting": "S. cerevisiae deletion strains, locus YPR163C, strain tif3, active compounds read low", "value": 0.917}, {"measurement": "normalized growth", "setting": "S. cerevisiae deletion strains, locus YPR167C, strain met16, active compounds read low", "value": 0.96}, {"measurement": "normalized growth", "setting": "S. cerevisiae deletion strains, strain wtn01, active compounds read low", "value": 0.957}, {"measurement": "normalized growth", "setting": "S. cerevisiae strains, strain wild type, active compounds read low", "value": 0.967}]}]}
